Experimental data from PubChem BioAssay AID1159580 (chemical genetic matrix, 2015).
“And” between values parts separate entries of the source, which are not always exact repeats. Equal values may be shown once. Among all 5,500 compounds or so, about 2,000 (36%) were called active. Inconclusive results (about 18%) are left out. No stated cut-off is given here; in the data, active means normalized growth mostly below about 0.91 (no sharp cut-off); inconclusive means no clear call, values can overlap the other calls; inactive means mostly above about 0.92. Some of the results follow.

Assay: chemical genetic growth profiling, strain panel (AID 1159580);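 further: tested at 20 µM; growth read once vehicle control cultures reached saturation at 30 °C; 1 = growth at the plate median or of vehicle wells; lower values mean less growth of the strain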
Settings: growth OD

Measured: normalized growth

CN(C)CCCN1c2ccccc2CCc2ccccc21
inactive: S. cerevisiae deletion strains, locus YJR075W, strain HOC1, active compounds read low 0.97 | S. cerevisiae deletion strains, locus YKL009W, strain mrt4, active compounds read low 0.992 | S. cerevisiae deletion strains, locus YKL068W, active compounds read low 0.992 | S. cerevisiae deletion strains, locus YKL085W, strain MDH1 (second series), active compounds read low 0.987 | S. cerevisiae deletion strains, locus YKL085W, strain MDH1, active compounds read low 0.987 | S. cerevisiae deletion strains, locus YKL160W, strain elf1, active compounds read low 1 | S. cerevisiae deletion strains, locus YKR001C, strain vps1, active compounds read low 0.988 | S. cerevisiae deletion strains, locus YKR026C, strain gcn3, active compounds read low 1.01 | S. cerevisiae deletion strains, locus YKR091W, strain srl3, active compounds read low 1.01 | S. cerevisiae deletion strains, locus YLL001W, strain dnm1, active compounds read low 0.994 | S. cerevisiae deletion strains, locus YLL026W, active compounds read low 0.999 | S. cerevisiae deletion strains, locus YLL041C, strain sdh2, active compounds read low 1.01 | S. cerevisiae deletion strains, locus YLR027C, strain aat2, active compounds read low 1 | S. cerevisiae deletion strains, locus YLR039C, strain RIC1, active compounds read low 1.15 | S. cerevisiae deletion strains, locus YLR058C, strain SHM2, active compounds read low 1 | S. cerevisiae deletion strains, locus YLR102C, strain apc9, active compounds read low 0.984 | S. cerevisiae deletion strains, locus YLR113W, strain HOG1, active compounds read low 1.01 | S. cerevisiae deletion strains, locus YLR221C, strain rsa3, active compounds read low 0.98 | S. cerevisiae deletion strains, locus YLR258W, strain gsy2, active compounds read low 0.989 | S. cerevisiae deletion strains, locus YLR262C, strain YPT6 (second series), active compounds read low 1.04 | S. cerevisiae deletion strains, locus YLR262C, strain YPT6, active compounds read low 1.25 | S. cerevisiae deletion strains, locus YLR268W, strain sec22, active compounds read low 0.994 | S. cerevisiae deletion strains, locus YLR320W, strain mms22, active compounds read low 0.991 | S. cerevisiae deletion strains, locus YLR330W, strain CHS5, active compounds read low 1.01 | S. cerevisiae deletion strains, locus YLR342W, strain FKS1 (second series), active compounds read low 0.997 | S. cerevisiae deletion strains, locus YLR342W, strain FKS1, active compounds read low 1 | S. cerevisiae deletion strains, locus YLR357W, strain rsc2, active compounds read low 1.01 | S. cerevisiae deletion strains, locus YLR370C, strain arc18, active compounds read low 1.01 | S. cerevisiae deletion strains, locus YLR371W, strain rom2, active compounds read low 0.987 | S. cerevisiae deletion strains, locus YLR384C, strain iki3, active compounds read low 1.01 | S. cerevisiae deletion strains, locus YLR418C, strain cdc73, active compounds read low 0.956 | S. cerevisiae deletion strains, locus YML016C, strain PPZ1, active compounds read low 1.01 | S. cerevisiae deletion strains, locus YML032C, strain rad52, active compounds read low 0.996 | S. cerevisiae deletion strains, locus YML120C, strain ndi1, active compounds read low 0.992 | S. cerevisiae deletion strains, locus YML124C, strain tub3, active compounds read low 0.996 | S. cerevisiae deletion strains, locus YMR058W, strain fet3, active compounds read low 1.01 | S. cerevisiae deletion strains, locus YMR078C, strain ctf18, active compounds read low 0.985 | S. cerevisiae deletion strains, locus YMR125W, strain sto1, active compounds read low 1.01 | S. cerevisiae deletion strains, locus YMR129W, active compounds read low 1 | S. cerevisiae deletion strains, locus YMR205C, strain PFK2, active compounds read low 0.998 | S. cerevisiae deletion strains, locus YMR223W, strain ubp8, active compounds read low 0.962 | S. cerevisiae deletion strains, locus YMR231W, strain pep5, active compounds read low 0.998 | S. cerevisiae deletion strains, locus YMR263W, strain SAP30, active compounds read low 1 | S. cerevisiae deletion strains, locus YMR307W, strain GAS1, active compounds read low 1.09 and 0.988 | S. cerevisiae deletion strains, locus YNL067W, strain RPL9B, active compounds read low 1 | S. cerevisiae deletion strains, locus YNL071W, strain lat1, active compounds read low 1 | S. cerevisiae deletion strains, locus YNL128W, strain TEP1, active compounds read low 1 | S. cerevisiae deletion strains, locus YNL153C, strain GIM3, active compounds read low 1.01 | S. cerevisiae deletion strains, locus YNL175C, strain NOP13, active compounds read low 1 | S. cerevisiae deletion strains, locus YNL183C, strain NPR1, active compounds read low 0.942 | S. cerevisiae deletion strains, locus YNL197C, strain WHI3, active compounds read low 1 | S. cerevisiae deletion strains, locus YNL209W, strain ssb2, active compounds read low 1.03 | S. cerevisiae deletion strains, locus YNL224C, strain SQS1, active compounds read low 1.05 | S. cerevisiae deletion strains, locus YNL233W, strain BNI4, active compounds read low 1.01 | S. cerevisiae deletion strains, locus YNL248C, strain rpa49, active compounds read low 0.988 | S. cerevisiae deletion strains, locus YNL250W, strain rad50, active compounds read low 0.987 | S. cerevisiae deletion strains, locus YNL271C, strain bni1, active compounds read low 0.993 | S. cerevisiae deletion strains, locus YNL298W, strain CLA4, active compounds read low 1 | S. cerevisiae deletion strains, locus YNL307C, strain MCK1, active compounds read low 0.982 | S. cerevisiae deletion strains, locus YNL322C, strain KRE1 (second series), active compounds read low 0.997 | S. cerevisiae deletion strains, locus YNL322C, strain KRE1, active compounds read low 1 and 0.979 | S. cerevisiae deletion strains, locus YNR049C, strain mso1, active compounds read low 1.03 | S. cerevisiae deletion strains, locus YNR052C, strain pop2, active compounds read low 0.978 | S. cerevisiae deletion strains, locus YOL006C, strain TOP1, active compounds read low 0.946 | S. cerevisiae deletion strains, locus YOL012C, strain htz1 0.613 | S. cerevisiae deletion strains, locus YOL147C, strain pex11, active compounds read low 0.994 | S. cerevisiae deletion strains, locus YOR001W, strain rrp6, active compounds read low 1 | S. cerevisiae deletion strains, locus YOR061W, strain CKA2, active compounds read low 1.01 | S. cerevisiae deletion strains, locus YOR069W, strain VPS5, active compounds read low 1 | S. cerevisiae deletion strains, locus YOR070C, strain gyp1, active compounds read low 1 | S. cerevisiae deletion strains, locus YOR080W, strain dia2, active compounds read low 0.995 | S. cerevisiae deletion strains, locus YOR083W, strain WHI5 (second series), active compounds read low 1.07 | S. cerevisiae deletion strains, locus YOR083W, strain WHI5, active compounds read low 0.995 | S. cerevisiae deletion strains, locus YOR106W, strain vam3, active compounds read low 0.997 | S. cerevisiae deletion strains, locus YOR136W, strain idh2, active compounds read low 0.999 | S. cerevisiae deletion strains, locus YOR144C, strain elg1, active compounds read low 0.992 | S. cerevisiae deletion strains, locus YOR184W, strain ser1, active compounds read low 1.02 | S. cerevisiae deletion strains, locus YOR231W, strain MKK1, active compounds read low 0.975 | S. cerevisiae deletion strains, locus YOR265W, strain rbl2, active compounds read low 1.01 | S. cerevisiae deletion strains, locus YOR270C, strain vph1, active compounds read low 0.932 | S. cerevisiae deletion strains, locus YOR290C, strain snf2, active compounds read low 1 | S. cerevisiae deletion strains, locus YOR316C, strain cot1, active compounds read low 0.993 | S. cerevisiae deletion strains, locus YPL051W, strain arl3, active compounds read low 0.992 | S. cerevisiae deletion strains, locus YPL055C, strain LGE1, active compounds read low 0.99 and 0.992 | S. cerevisiae deletion strains, locus YPL078C, strain atp4, active compounds read low 1.01 | S. cerevisiae deletion strains, locus YPL106C, strain sse1, active compounds read low 0.996 | S. cerevisiae deletion strains, locus YPL240C, strain hsp82, active compounds read low 1 | S. cerevisiae deletion strains, locus YPL241C, strain CIN2, active compounds read low 1.01 | S. cerevisiae deletion strains, locus YPL256C, strain CLN2, active compounds read low 0.972 | S. cerevisiae deletion strains, locus YPR119W, strain clb2, active compounds read low 0.99 | S. cerevisiae deletion strains, locus YPR141C, strain kar3, active compounds read low 0.993 | S. cerevisiae deletion strains, locus YPR163C, strain tif3, active compounds read low 0.982 | S. cerevisiae deletion strains, locus YPR167C, strain met16, active compounds read low 0.989 | S. cerevisiae deletion strains, strain wtn01, active compounds read low 0.988 | S. cerevisiae strains, strain wild type, active compounds read low 1.01
